Assay results published in PubChem BioAssay.
Potency and affinity values are given separately. Records with an inconclusive call do not appear. Calls of active or inactive are those of the source. Unless noted, no rule for the calls is given here.

Experiments:
[1] = RMG-1 ovarian cancer cell viability loss – cherry-pick, dose response (AID 687029;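 active = signal drop whose fitted half-maximal concentration is at most twice the top valid dose, in every test run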;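 also: cells exposed to compound for 96 hours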); conditions: RMG-1 viability, CellTiterGlo ATP luminescence, 96 h; series mostly up to 35 µM
[2] = IOSE-T80 viability loss, PAX8-independent line – cell-based, cherry-pick, selectivity assay for PAX8 inhibitor project, dose response (AID 687032;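 active = fitted half-maximal concentration for viability loss no higher than twice the top valid dose, in every repeat run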;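 also: cells exposed to compound for 96 h before reading; 0% = neutral control wells and -100% = 2 µM mitoxantrone kill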); conditions: CellTiterGlo ATP luminescence, 96 h; series mostly up to 35 µM
[3] = CMV-driven luciferase expression suppression in HEK293 – cell-based, luminescence, dry powder, counter-screen for Pax8 inhibitor project, dose response (AID 743020;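 active = signal-lowering compounds whose fitted half-maximal concentration is at or below twice the top tested dose in every run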;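 also: HEK293 cells stably expressing the CMV luciferase reporter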); conditions: HEK293 CMV-luciferase reporter, SteadyGlo luminescence, 24 h; series mostly up to 35 µM
[4] = general cell-killing toxicity readout – plate reader, dry powder samples, cytotoxicity control for PAX8 inhibitor project, dose response (AID 743021); conditions: cell line, non-specific cytotoxicity counter-screen; series mostly up to 35 µM
[5] = IGROV1 cell killing – plate reader, dry powder samples, PAX8 inhibitor project, dose response (AID 743043); conditions: IGROV1 ovarian cancer cell cytotoxicity; series mostly up to 35 µM;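 also: more negative means fewer viable cells or more cytotoxicity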
[6] = OVCAR-3 cell viability loss – plate reader, dry powder samples, PAX8 inhibitor project, dose response (AID 743044); conditions: NIH:OVCAR-3 ovarian cancer cell viability; max activity: at 35 µM, hits give low values unless noted; series mostly up to 50 µM
[7] = toxicity toward immortalized ovarian surface epithelium – cell-based, plate reader, dry powder samples, cytotoxicity control for PAX8 inhibitor project, dose response (AID 743045); conditions: IOSE-T80 ovarian epithelial cells; series mostly up to 35 µM;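 also: 0% = neutral control median and -100% = positive control median; more negative values mean more cell killing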
[8] = A2780 cell killing – plate reader, dry powder samples, cytotoxicity control, dose response (AID 743046); conditions: A2780 ovarian cancer cytotoxicity; series mostly up to 35 µM;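 also: 0% = neutral control wells and -100% = cytotoxic reference compound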
[9] = OVCAR8 cell viability loss – plate reader, dry powder samples, PAX8 project, dose response (AID 743197); conditions: series mostly up to 35 µM

Measured: max activity

C[C@@H]1CN([C@@H](C)CO)C(=O)Cc2cc(NC(=O)C3CC3)ccc2O[C@H]1CN(C)Cc1ccc(-c2ccccc2)cc1
inactive: [1] | [2] | [3] | [4] | [5] | [6] 11.5% [at 0.26 µM, hits give low values] | [7] | [8] | [9]

C[C@H](CO)N1C[C@H](C)[C@@H](CN(C)Cc2ccc(-c3ccccc3)cc2)Oc2ccc(NC(=O)Cc3ccccc3)cc2CC1=O
inactive: [1] | [2] | [3] | [4] | [5] | [6] -13.7% [at 0.5 µM, hits give low values] | [7] | [8] | [9]

C[C@@H]1CCCCO[C@@H](CN(C)C(=O)C2CCCCC2)[C@H](C)CN([C@@H](C)CO)C(=O)c2cc(NS(=O)(=O)c3ccc(Cl)cc3)ccc2O1
inactive: [1] | [2] | [3] | [4] | [5] | [6] -23.1% | [7] | [8] | [9]

C[C@@H]1CCCCO[C@H](CN(C)Cc2ccncc2)[C@H](C)CN([C@@H](C)CO)C(=O)c2cc(NC(=O)Nc3ccc(C(F)(F)F)cc3)ccc2O1
inactive: [1] | [2] | [3] | [4] | [5] | [6] -11.1% [at 0.26 µM, hits give low values] | [7] | [8] | [9]

CCCC#Cc1ccc([C@@H]2[C@H]3CN(S(=O)(=O)c4ccccc4F)CCCCN3[C@H]2CO)cc1
inactive: [1] | [2] | [3] | [4] | [5] | [6] 36.9% [at 8 µM, hits give low values] | [7] | [8] | [9]

O=C(C[C@H]1CC[C@@H]2[C@H](COC[C@@H](O)CN2Cc2ccc(F)cc2)O1)NCc1ccccc1Cl
inactive: [1] | [2] | [3] | [4] | [5] | [6] 64.7% | [7] | [8] | [9]

CO[C@H]1CN(C)C(=O)c2cc(NC(=O)c3nc4ccccc4s3)ccc2OC[C@H](C)N(Cc2cccnc2)C[C@H]1C
inactive: [1] | [2] | [3] | [4] | [5] | [6] 15.1% [at 0.26 µM, hits give low values] | [7] | [8] | [9]

C[C@H]1CCCCO[C@@H](CN(C)C(=O)NC2CCCCC2)[C@@H](C)CN([C@@H](C)CO)C(=O)c2cc(NC(=O)Nc3ccc(C(F)(F)F)cc3)ccc2O1
inactive: [1] | [2] | [3] | [4] | [5] | [6] 10.8% [at 2.1 µM, hits give low values] | [7] | [8] | [9]

C[C@H]1CN([C@@H](C)CO)C(=O)c2c(c3ccccc3n2C)-c2ccccc2CO[C@@H]1CN(C)Cc1ccc(-c2ccccc2)cc1
inactive: [1] | [2] | [3] | [4] | [5] | [6] 59% [at 30 µM, hits give low values] | [7] | [8] | [9]

C[C@@H]1CCCCO[C@@H](CN(C)Cc2ccc(C(F)(F)F)cc2)[C@H](C)CN([C@H](C)CO)C(=O)c2cc(NC(=O)Cc3ccccc3)ccc2O1
inactive: [1] | [2] | [3] | [4] | [5] | [6] -36.2% | [7] | [8] | [9]

COc1ccc(NC(=O)Nc2ccc3c(c2)CC(=O)N([C@@H](C)CO)C[C@@H](C)[C@@H](CN(C)Cc2ccc(Oc4ccccc4)cc2)O3)cc1
inactive: [1] | [2] | [3] | [4] | [5] | [6] 14.4% [at 18 µM, hits give low values] | [7] | [8] | [9]

C[C@@H]1CCCCO[C@@H](CN(C)CC2CCCCC2)[C@@H](C)CN([C@@H](C)CO)C(=O)c2cc(NC(=O)Nc3ccc(C(F)(F)F)cc3)ccc2O1
inactive: [1] | [2] | [3] | [4] | [5] | [6] 17.1% [at 0.5 µM, hits give low values] | [7] | [8] | [9]

C[C@@H]1CN([C@@H](C)CO)C(=O)c2cc(N(C)C)ccc2O[C@@H]1CN(C)Cc1ccc(Oc2ccccc2)cc1
inactive: [1] | [2] | [3] | [4] | [5] | [6] -18.3% | [7] | [8] | [9]

C[C@@H]1CN([C@H](C)CO)C(=O)c2cc(NC(=O)Nc3ccc(C(F)(F)F)cc3)ccc2O[C@@H](C)CCCCO[C@H]1CN(C)C(=O)Nc1ccc(F)cc1
inactive: [1] | [2] | [3] | [4] | [5] | [6] -1.73% | [7] | [8] | [9]

CCCC(=O)Nc1ccc2c(c1)C(=O)N(C)C[C@@H](OC)[C@H](C)CN(Cc1ccc(-c3ccccn3)cc1)[C@H](C)CO2
inactive: [1] | [2] | [3] | [4] | [5] | [6] 8.7% [at 0.5 µM, hits give low values] | [7] | [8] | [9]

C[C@@H]1CCCCO[C@H](CN(C)CC2CCCCC2)[C@H](C)CN([C@H](C)CO)C(=O)c2cc(NS(=O)(=O)c3ccc(Cl)cc3)ccc2O1
inactive: [1] | [2] | [3] | [4] | [5] | [6] 10.1% | [7] | [8] | [9]

C[C@H]1CCCCO[C@H](CN(C)Cc2ccc(Cl)c(Cl)c2)[C@@H](C)CN([C@@H](C)CO)C(=O)c2cc(NC(=O)Nc3ccc(F)cc3)ccc2O1
inactive: [1] | [2] | [3] | [4] | [5] | [6] -19.8% [at 0.26 µM, hits give low values] | [7] | [8] | [9]

C[C@H]1CN([C@@H](C)CO)C(=O)Cc2cc(NC(=O)Nc3ccc(C(F)(F)F)cc3)ccc2O[C@H]1CN(C)C(=O)Nc1ccc(C(F)(F)F)cc1
inactive: [1] | [2] | [3] | [4] | [5] | [6] 24.3% [at 0.56 µM, hits give low values] | [7] | [9]

Cc1ccc(S(=O)(=O)N(C)C[C@@H]2OCCCC[C@H](C)Oc3ccc(NS(=O)(=O)c4ccc(Cl)cc4)cc3C(=O)N([C@H](C)CO)C[C@H]2C)cc1
inactive: [1] | [2] | [3] | [4] | [5] | [6] 19.8% [at 0.5 µM, hits give low values] | [7] | [8] | [9]

COc1ccc(S(=O)(=O)N2CCCCN3[C@H](C2)[C@H](c2ccc(C#CC(C)C)cc2)[C@@H]3CO)cc1
inactive: [1] | [2] | [3] | [4] | [5] | [6] -13.1% [at 8 µM, hits give low values] | [7] | [8] | [9]

N#C[C@H]1[C@H](c2ccc(C#CC3CCCCC3)cc2)[C@H](CO)N1C(=O)Nc1ccc(F)cc1
inactive: [1] | [2] | [3] | [4] | [5] | [6] -34% [at 0.5 µM, hits give low values] | [7] | [9]

Cc1noc(C)c1S(=O)(=O)N(C)C[C@H]1OCCCC[C@@H](C)Oc2ccc(NS(=O)(=O)c3ccc(Cl)cc3)cc2C(=O)N([C@@H](C)CO)C[C@H]1C
inactive: [1] | [2] | [3] | [4] | [5] | [6] -28.8% [at 2.1 µM, hits give low values] | [7] | [9]

C[C@@H]1CCCCO[C@@H](CN(C)Cc2ccc(Cl)c(Cl)c2)[C@H](C)CN([C@@H](C)CO)C(=O)c2cc(NC(=O)Nc3ccccc3)ccc2O1
inactive: [1] | [2] | [3] | [4] | [5] | [6] 10.2% [at 16 µM, hits give low values] | [7] | [9]

O=S(=O)(c1ccc(F)cc1)N1C[C@H]2[C@@H](c3ccccc31)[C@H](CO)N2Cc1ccccc1Cl
inactive: [1] | [2] | [3] | [4] | [5] | [6] 16.9% | [7] | [8] | [9]

CCSCCc1nnc(NC(=O)Nc2cccc(C(F)(F)F)c2)s1
not listed: [6] | [8] | [9]
inactive: all other assays above

C[C@@H]1CN([C@H](C)CO)C(=O)c2cc(NC(=O)Nc3ccc(F)cc3)ccc2O[C@@H](C)CCCCO[C@H]1CN(C)S(=O)(=O)c1ccc(F)cc1
inactive: [1] | [2] | [3] | [4] | [5] | [6] -9.65% [at 0.5 µM, hits give low values] | [7] | [9]

C[C@@H]1CCCCO[C@@H](CN(C)Cc2ccc(Cl)c(Cl)c2)[C@H](C)CN([C@H](C)CO)C(=O)c2cc(NC(=O)c3ccccc3)ccc2O1
not listed: [6] | [8] | [9]
inactive: all other assays above
